Sampled rows, rich in hits. Any-hit rate of the full collection: about 21%.
TDP1 cell CPT: growth inhibition of DT40 Tdp1-/-;hTDP1 cells with camptothecin (screen for TDP1 inhibitors); chicken DT40 Tdp1-/-;hTDP1 cells + 20 nM CPT, ATP luminescence, 48 h; Potency, µM (highest dose often 46.2 µM), inactives show at the highest dose activity change, negative = growth inhibition, actives largely listed as inhibitors; 420,000 tested, 12% active; AID 686979; further: potency means the concentration at half of the fitted maximal effect; nearly all actives have a fitted effect of over 55% in size
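Chicken DT40 Tdp1-/- cells stably complemented with human TDP1 were seeded at 400 cells/well in medium containing 20 nM camptothecin, exposed to pin-transferred compounds, and grown at 37 °C for at least 48 hr. Viability was read as ATP luminescence.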
Gal4-VP16 FLuc: inhibits Gal4-VP16 luciferase reporter, ROR gamma counter-screen; Drosophila S2 Gal4-VP16 UAS-luciferase, luminescence, 20 h; Potency, µM (top dose mostly 53.6 µM), for the others: at the top dose activity, negative = inhibition, usual class: inhibitors; 310,000 tested, 3.5% active;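 further: Gal4-VP16 expression switched on by copper sulfate through the metallothionein promoter; potency means the concentration at half of the fitted maximal effect; nearly all actives have a fitted effect of over 50% in size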
ELG1 repair inh: ELG1-dependent DNA repair inhibition. Potency, µM (top dose mostly 46.1 µM), without a hit: top-dose activity change, negative = inhibition, usual class: inhibitors. 330,000 tested, 2.3% active. HEK293T ELG1-luciferase reporter, luminescence, 16 h; DNA damage induced by 5-fluorouridine; further: potency means the concentration at half of the fitted maximal effect; nearly all actives have a fitted effect of over 55% in size
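5-Fluorouridine DNA damage + compound/DMSO, 2,000 cells/well, 16 h, 37 °C/5% CO2. ONE-Glo, 30 min RT, luminescence. Readout = decrease in reporter signal.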
TDP1 cell noCPT: qHTS for Inhibitors of human tyrosyl-DNA phosphodiesterase 1 (TDP1): qHTS in cells in absence of CPT | DT40 Tdp1-/- hTDP1 cells, no CPT, ATP luminescence, 48 h | Potency, µM (titrated, usually from 46.2 µM), for the others: top-dose activity change, negative = growth inhibition, most hits filed as inhibitors | 420,000 tested, 15% active; further: potency means the concentration at half of the fitted maximal effect; nearly all actives have a fitted effect of over 55% in size
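Compound effects on proliferation are scored in DT40 Tdp1-/-;hTDP1 cells in the absence of CPT. ATP levels (CellTiter-Glo luminescence) are recorded after a ≥48 hr, 37 °C incubation.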
RORgamma inh: inhibitors of mouse ROR gamma transcriptional activity | P51450 | Drosophila S2 Gal4-RORgamma UAS-luciferase reporter, 20 h | Potency, µM (titrated, usually from 53.6 µM), without a hit: at the highest dose activity change, negative = inhibition, most hits filed as inhibitors | 310,000 tested, 5.4% active | AID 2551; further: potency means the concentration at half of the fitted maximal effect; nearly all actives have a fitted effect of over 60% in size
Target sequence (P51450 whole entry, looked up, the tested form may be a part): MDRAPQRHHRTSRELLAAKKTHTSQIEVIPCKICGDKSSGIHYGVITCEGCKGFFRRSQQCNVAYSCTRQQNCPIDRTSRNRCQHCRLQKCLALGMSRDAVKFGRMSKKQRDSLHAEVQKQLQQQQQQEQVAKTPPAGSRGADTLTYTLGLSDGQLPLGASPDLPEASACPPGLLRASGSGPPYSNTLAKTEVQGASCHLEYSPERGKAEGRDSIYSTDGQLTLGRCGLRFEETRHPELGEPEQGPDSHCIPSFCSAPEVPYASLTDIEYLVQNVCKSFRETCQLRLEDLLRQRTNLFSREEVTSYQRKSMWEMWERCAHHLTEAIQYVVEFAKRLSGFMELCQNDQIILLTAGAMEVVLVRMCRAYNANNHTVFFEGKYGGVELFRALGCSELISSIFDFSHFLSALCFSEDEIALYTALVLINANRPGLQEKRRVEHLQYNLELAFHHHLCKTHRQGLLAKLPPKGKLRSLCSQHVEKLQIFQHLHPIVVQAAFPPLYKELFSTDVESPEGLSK
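Using a luciferase readout, inhibitors were identified by reduced reporter activity in Drosophila cells coexpressing a copper-inducible Gal4–ROR gamma fusion and UAS-driven Photinus luciferase, incubated 20 hr after 700 uM copper sulfate.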
IL-1B inflam inh: blocks inflammasome-driven IL-1 beta release; activity change, % at 57.5 µM; THP-1 LPS/ATP IL-1B secretion, AlphaLISA, 16 h; active compounds read low; 360,000 tested, 4.7% active; AID 743279; in the data active means activity change below about -50%; inconclusive means mostly about -30% to -49%
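Secreted IL-1B measured by AlphaLISA bead assay after 16 h compound exposure of THP-1 cells; compounds (final up to 57.5 uM) added 1 h before LPS (250 ng/mL) and ATP (1.25 mM) stimulation; lower signal means less secretion.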
* hit, by the source's call; ? = inconclusive; . = no result shown; [ ] = another dose, or the depositor's remark. Unless noted, the call rests on the fitted dose curve; in most records, active means well fitted curve in the direction sought with a large enough effect; inconclusive means small, poorly fitted or top-dose-only effect, or another doubt; inactive means no such curve, though single readings can be large; an effect the other way counts as inactive or inconclusive. On the % scale 0 is the no-effect control and ±100 the full control effect.

SMILES | TDP1 cell CPT | Gal4-VP16 FLuc | ELG1 repair inh | TDP1 cell noCPT | RORgamma inh | IL-1B inflam inh
CCOC(=O)c1cc(-c2ccccc2)n(CCC(=O)NCCc2cccc(C)c2)c1C | 16.4µM* | . | . | ? | . | .
Cc1ccc(S(=O)(=O)N2CCOCC2)cc1NC(=O)CNCc1ccccc1Cl | ? | . | ? | ? | . | -17.7
O=C(NCC(=O)N1CCCC(C(F)(F)F)C1)c1ccc(Oc2ccccc2)cc1 (stereo not drawn) | -25.9% | 12.6µM* | ? | -19.8% | 8.91µM* | 2.9
CCC(C(=O)Oc1c(C(C)C)cccc1C(C)C)c1ccccc1 (stereo not drawn) | -25.3% | . | 13.6% | -21.0% | . | 24.4
C=CCN(c1ccccc1)S(=O)(=O)c1ccc2c(c1)NC(=O)C(C)C(=O)N2 (stereo not drawn) | 7.4% | -1.0% | -15.7% | 1.5% | -23.2% | 14.0
Cc1nc(-c2ccccn2)sc1C(=O)Nc1ccc(Cl)c(Cl)c1 | ? | -0.1% | ? | 14.6µM* | 5.9% | -9.0
CCc1nc2c(OCc3ccc(C(F)(F)F)cc3)cccn2c1N(C)C(=O)C1CC1 | 23.1µM* | . | . | 23.1µM* | . | -24.7
CC1Cc2ccccc2N1C(=O)CSc1nnc(Cc2ccccc2)n1CCc1ccccc1 (stereo not drawn) | ? | -8.8% | 18.4µM* | 23.1µM* | -40.9% | -5.9
Cc1cc(S(=O)(=O)N2CCN=C2c2ccccc2)c(C)cc1Cl | -29.9% | -8.4% | -6.5% | ? | 1.26µM* | 16.8
Fc1ccc(-c2nnn3c2nc(NCc2ccccc2)c2ccccc23)cc1 | -17.2% | 0.8% | 0.4% | ? | 24.9% | 7.7
CCOc1ccc(NC2c3ccccc3C(=O)N2Cc2ccc3c(c2)OCO3)cc1 (stereo not drawn) | ? | 9.7% | ? | 16.4µM* | 13.9% | -26.9
Cc1ccc(S(=O)(=O)N2CCCCC2C)cc1[N+](=O)[O-] (stereo not drawn) | 11.6µM* | -14.6% | ? | 14.6µM* | ? | -7.2
CC(NC(=O)c1ccccc1SCC(=O)N1CCCC1)c1ccc(F)cc1 (stereo not drawn) | 2.4% | -2.3% | -11.3% | 0.8% | 0.8% | -1.9
O=S1(=O)CCN(CCc2ccccc2)CC1 | 2.1% | . | . | 7.4% | . | -3.8
Cc1cc2nc(C(C)(C)C)c(Cc3cccc(F)c3)n2c(C)c1Br | ? | . | . | ? | . | 54.4
CC12CCC(=O)N1C(C(=O)Nc1nc3ccc(Cl)cc3s1)CS2 (stereo not drawn) | 3.6% | . | ? | ? | . | -84.0*
COc1ccc(C2(c3ccc(OC)cc3)NC(=O)N(CC(=O)NC3CCCC3)C2=O)cc1 | -2.8% | . | -2.5% | 6.1% | . | 4.6
CCOc1ccc(C(C)=O)cc1COC(=O)c1ccc2c(c1)NC(=O)CS2 | ? | . | 16.4µM* | ? | . | 20.5
COc1ccccc1N1CCN(C(=O)CCC(=O)N2CCN(c3ccc(F)cc3)CC2)CC1 | -29.6% | -27.6% | ? | ? | 24.0% | 65.4
O=C(COC(=O)c1cc(-c2ccccc2)nc2c(Cl)cccc12)c1ccc(F)cc1 | -29.9% | . | . | ? | . | .
CC1Cc2cc(S(=O)(=O)N3CCN(c4ccccc4F)CC3)ccc2N1C(=O)C1CCC1 (stereo not drawn) | ? | . | . | -13.4% | . | .
COc1ccc(NC(=O)Cn2nnc(-c3ccccc3NC(=O)c3ccco3)n2)cc1 | 2.91µM* | ? | ? | 2.59µM* | ? | -1.6
COc1ccc2[nH]cc(CCNc3cc(-c4ccc5c(c4)OCO5)ncn3)c2c1 | ? | 7.8% | . | 20.6µM* | 25.5% | .
Fc1ccc(-c2noc(-c3ccc4c(c3)CCO4)n2)cc1 | -1.6% | -17.2% | ? | -23.8% | -27.9% | .
CCCCOc1ccc(OCCNC(=O)c2ccco2)cc1 | ? | 12.1% | 16.7% | 16.4µM* | 20.2% | 8.2
CCOC(=O)C1CCCCN1C(=O)c1cnn(-c2nccc(-c3cc(C)sc3C)n2)c1C1CC1 (stereo not drawn) | -9.2%[9.04 µM] | . | . | ? | . | .

High-throughput results from PubChem BioAssay.
